Experimental data taken from PubChem BioAssay (NCATS).
Results filed as inconclusive are left out. Entries that show only a call come without a potency. Calls of active or inactive are those of the source. Calls come from the whole dose curve; as a rule, active = well fitted cell-killing curve with a large enough effect; inconclusive = small, poorly fitted or top-dose-only effect; inactive = flat fitted curve, though single readings scatter.

assay: Cell Viability - LYMP2-024 (AID 988); details: LYMP2-024 lymphoblastoid cell viability; series mostly up to 92.2 µM; note: nearly all actives have a fitted effect of over 60% in size
Procedure, shortened: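 Cytotoxicity was taken as a decrease in ATP (CellTiter-Glo luminescence) after 24 hr compound exposure at 37 C of LYMP2-024 lymphoblastoid cells, 2500 cells/well. Concentration-response data were fitted to the Hill equation to give AC50.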

Structure (SMILES)	Potency
Brc1ccccc1	inactive
CCOP(=S)(OCC)SCSC(C)(C)C	inactive
CCSC(=O)Cl	inactive
Cc1cccc([N+](=O)[O-])c1	inactive
Nc1c(Cl)c(Cl)nc(C(=O)O)c1Cl	inactive
CC(C)(C)OOC(C)(C)C	inactive
C=C(C)C(=O)OCC1CO1 (stereo not drawn)	inactive
Cc1ccc([N+](=O)[O-])cc1C	inactive
O=[N+]([O-])c1ccc(Cl)c(Cl)c1	inactive
C=CC(=C)C	inactive
Cc1ccc2ccccc2c1	inactive
Nc1ccccc1Cl	inactive
Clc1ccc2ccccc2c1	inactive
[O-][Br+2]([O-])O	inactive
Clc1nc(Cl)nc(Nc2ccccc2Cl)n1	inactive
OCC1CO1 (stereo not drawn)	inactive
C=CCOC(=O)c1ccccc1N	inactive
C=CC(N)=O	inactive
CC(C)(c1ccccc1)c1ccc(O)cc1	inactive
CCN(CC)c1ccccc1	inactive

Structure (SMILES)	Potency
S=C=Nc1cccc2ccccc12	inactive
N#CCCCl	inactive
O=NN(CCO)CCO	inactive
Cc1ccccc1N	inactive
C=CCOC(C)=O	inactive
CCCC(=O)Cl	inactive
NC(=S)Nc1ccccc1	inactive
O=C(Cl)/C=C/C(=O)Cl	inactive
C=C(Cl)Cl	inactive
ClCBr	inactive
COc1ccc(C=O)cc1OC	inactive
C=CC(=O)OCC	inactive
c1nc[nH]n1	inactive
c1ccc2c(c1)CCCC2	inactive
CCCSC(=O)Cl	inactive
Clc1cccc(C(Cl)(Cl)Cl)n1	inactive
O=NN(c1ccccc1)c1ccccc1	inactive
C1CCC2CCCCC2C1 (stereo not drawn)	inactive
CC(O)CCl (stereo not drawn)	inactive

assay: Cell Viability - LYMP2-026 (AID 989); details: LYMP2-026 lymphoblastoid cell viability, qHTS; series mostly up to 92.2 µM; note: nearly all actives have a fitted effect of over 50% in size
Procedure, shortened: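 Cytotoxicity read as ATP-dependent luminescence (CellTiter-Glo, 30 min room temperature) after 24 h compound treatment at 37 C. LYMP2-026 lymphoblastoid line seeded at 2500 cells/well; AC50 derived by standard Hill equation.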

Structure (SMILES)	Potency
Brc1ccccc1	inactive
CCOP(=S)(OCC)SCSC(C)(C)C	inactive
CCSC(=O)Cl	inactive
Cc1cccc([N+](=O)[O-])c1	inactive
Nc1c(Cl)c(Cl)nc(C(=O)O)c1Cl	inactive
CC(C)(C)OOC(C)(C)C	inactive
C=C(C)C(=O)OCC1CO1 (stereo not drawn)	inactive
Cc1ccc([N+](=O)[O-])cc1C	inactive
O=[N+]([O-])c1ccc(Cl)c(Cl)c1	inactive
C=CC(=C)C	inactive
Cc1ccc2ccccc2c1	inactive
Nc1ccccc1Cl	inactive
Clc1ccc2ccccc2c1	inactive
[O-][Br+2]([O-])O	inactive
Clc1nc(Cl)nc(Nc2ccccc2Cl)n1	inactive
OCC1CO1 (stereo not drawn)	inactive
C=CCOC(=O)c1ccccc1N	inactive
C=CC(N)=O	inactive
CC(C)(c1ccccc1)c1ccc(O)cc1	inactive
CCN(CC)c1ccccc1	inactive

Structure (SMILES)	Potency
S=C=Nc1cccc2ccccc12	inactive
N#CCCCl	inactive
O=NN(CCO)CCO	inactive
Cc1ccccc1N	inactive
C=CCOC(C)=O	inactive
CCCC(=O)Cl	inactive
NC(=S)Nc1ccccc1	inactive
O=C(Cl)/C=C/C(=O)Cl	inactive
C=C(Cl)Cl	inactive
ClCBr	inactive
COc1ccc(C=O)cc1OC	inactive
C=CC(=O)OCC	inactive
c1nc[nH]n1	inactive
c1ccc2c(c1)CCCC2	inactive
CCCSC(=O)Cl	inactive
Clc1cccc(C(Cl)(Cl)Cl)n1	inactive
O=NN(c1ccccc1)c1ccccc1	inactive
C1CCC2CCCCC2C1 (stereo not drawn)	inactive
CC(O)CCl (stereo not drawn)	inactive

assay: Cell Viability - LYMP1-002 - Assay at 24 hr (AID 993); details: LYMP1-002 lymphoblastoid cells viability; series mostly up to 92.2 µM
Procedure, shortened: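 qHTS cytotoxicity at 24 h: CellTiter-Glo ATP luminescence in lymphoblastoid line LYMP1-002 incubated with compound at 37 °C. Concentration-response modeled with the Hill equation for AC50; tetraoctylammonium bromide served as positive control.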

Structure (SMILES)	Potency
Brc1ccccc1	inactive
CCOP(=S)(OCC)SCSC(C)(C)C	inactive
C=C(C)C#N	inactive
CCSC(=O)Cl	inactive
Cc1cccc([N+](=O)[O-])c1	inactive
Nc1c(Cl)c(Cl)nc(C(=O)O)c1Cl	inactive
CC(C)(C)OOC(C)(C)C	inactive
C=C(C)C(=O)OCC1CO1 (stereo not drawn)	inactive
Cc1ccc([N+](=O)[O-])cc1C	inactive
O=[N+]([O-])c1ccc(Cl)c(Cl)c1	inactive
C=CC(=C)C	inactive
Cc1ccc2ccccc2c1	inactive
Nc1ccccc1Cl	inactive
Clc1ccc2ccccc2c1	inactive
[O-][Br+2]([O-])O	inactive
Clc1nc(Cl)nc(Nc2ccccc2Cl)n1	inactive
OCC1CO1 (stereo not drawn)	inactive
C=CCOC(=O)c1ccccc1N	inactive
C=CC(N)=O	inactive
CC(C)(c1ccccc1)c1ccc(O)cc1	inactive

Structure (SMILES)	Potency
CCN(CC)c1ccccc1	inactive
S=C=Nc1cccc2ccccc12	inactive
N#CCCCl	inactive
O=NN(CCO)CCO	inactive
Cc1ccccc1N	inactive
C=CCOC(C)=O	inactive
CCCC(=O)Cl	inactive
NC(=S)Nc1ccccc1	inactive
O=C(Cl)/C=C/C(=O)Cl	inactive
C=C(Cl)Cl	inactive
ClCBr	inactive
COc1ccc(C=O)cc1OC	inactive
C=CC(=O)OCC	inactive
c1nc[nH]n1	inactive
c1ccc2c(c1)CCCC2	inactive
CCCSC(=O)Cl	inactive
Clc1cccc(C(Cl)(Cl)Cl)n1	inactive
O=NN(c1ccccc1)c1ccccc1	inactive
C1CCC2CCCCC2C1 (stereo not drawn)	inactive
CC(O)CCl (stereo not drawn)	inactive
